Assay [1] addresses Progesterone receptor (Homo sapiens) (UniProt P06401). The experiment in a line: qHTS assay to identify small molecule agonists of the progesterone receptor (PR) signaling pathway (AID 1346784; calls by dose curve; also: nearly all actives have a fitted effect of over 30% in size). An outline of the steps: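 PR-UAS-bla HEK 293T cells carrying a UAS-driven beta-lactamase reporter were seeded in medium with 2% charcoal-stripped FBS, preincubated 6 hr at 37C, then exposed to compounds in DMSO for 16 hr; agonism was read by LiveBLAzer B/G FRET fluorescence.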

The target is the same in assay [2]. Nature of the assay: qHTS assay to identify small molecule antagonists of the progesterone receptor (PR) signaling pathway (AID 1346795; active = well fitted inhibition curve with a large enough effect in the signal ratio in the repeat runs, not every such curve was filed as active; the % refers to the signal ratio; also: potency is read from the fitted curve at half-maximal effect). An outline of the steps: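 PR-UAS-bla HEK293T cells carrying a UAS-driven beta-lactamase reporter were plated in medium with 2% charcoal-stripped FBS and rested 6 hr at 37C. Compounds were added with 1 nM R5020 (final) for 16 hr, then FRET substrate loaded 2 hr at room temperature.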
(In general: In qHTS, concentration-response curves come from the screen itself.)

Assay [3] can be described thus: qHTS assay to identify small molecule antagonists of the progesterone receptor (PR) signaling pathway - cell viability counter screen (AID 1346798). Also: series mostly up to about 92 µM; nearly all actives have a fitted effect of over 50% in size. An outline of the steps:
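PR-UAS-bla HEK293T cells in medium with 2% charcoal-stripped FBS were treated with compounds plus R5020 for 16 hr at 37C. Cell viability was then read by CellTiter-Glo luminescence after 30 min at room temperature in the same wells.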

The nature of assay [4]: qHTS assay to identify small molecule agonists of the TGF-beta/Smad signaling pathway - cell viability counter screen (AID 1346829). Also: top concentration of the series differs between compounds; nearly all actives have a fitted effect of over 45% in size. An outline of the steps: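 In parallel with the Smad reporter read, viability of HEK 293T cells stably carrying SBE-bla is quantified by ATP luminescence following 5 hr compound treatment.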
A short description of assay [5]: qHTS assay to identify small molecule agonists of the TGF-beta/Smad signaling pathway (AID 1346859; active = well fitted activation curve with a large enough effect in the signal ratio in the repeat runs, not every such curve was filed as active; the % refers to the signal ratio; also: series mostly up to about 77 µM). An outline of the steps: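 HEK 293T cells stably carrying a beta-lactamase reporter driven by the Smad binding element were seeded overnight, exposed to DMSO-dissolved compounds for 5 hr at 37 C, 5% CO2, then loaded with FRET substrate for 2 hr at room temperature.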

For assay [6], the target named is Thyrotropin-releasing hormone receptor (Homo sapiens) (UniProt P34981). The experiment in a line: qHTS assay to identify small molecule antagonists of the thyrotropin-releasing hormone receptor (TRHR) signaling pathway (AID 1346877; active = well fitted inhibition curve with a large enough effect in the repeat runs, not every such curve was filed as active; also: series mostly up to about 51 µM). An outline of the steps: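 Antagonism is measured as suppression of the calcium response to 1 nM TRH in TRHR-HEK293 cells that have been dye-loaded for 2 h at 37 °C after overnight plating. Each compound is tested at 15 concentrations in triplicate.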
Sequence of Thyrotropin-releasing hormone receptor (Homo sapiens) (P34981 whole entry, looked up): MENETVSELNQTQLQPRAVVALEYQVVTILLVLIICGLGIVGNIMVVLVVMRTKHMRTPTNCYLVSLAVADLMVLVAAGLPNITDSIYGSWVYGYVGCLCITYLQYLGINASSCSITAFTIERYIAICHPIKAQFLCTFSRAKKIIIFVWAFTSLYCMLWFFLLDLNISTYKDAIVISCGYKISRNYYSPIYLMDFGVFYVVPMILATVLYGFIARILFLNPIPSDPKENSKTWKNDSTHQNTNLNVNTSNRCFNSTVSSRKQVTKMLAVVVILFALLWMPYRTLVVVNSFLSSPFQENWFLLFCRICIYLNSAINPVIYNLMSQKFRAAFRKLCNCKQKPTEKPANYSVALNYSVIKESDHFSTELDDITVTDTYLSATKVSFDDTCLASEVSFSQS

Assay [7] has the same target. Nature of the assay: qHTS assay to identify small molecule agonists of the thyrotropin-releasing hormone receptor (TRHR) signaling pathway (AID 1346891; calls by dose curve; also: series mostly up to about 58 µM). An outline of the steps: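 TRHR-expressing HEK293 cells were plated 18 h at 37 °C/5% CO2, loaded with calcium dye 2 h at 37 °C, then given compound in DMSO; fluorescence was read kinetically for 3 min at 1 s intervals.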

A short description of assay [8]: Human pregnane X receptor (PXR) small molecule agonists, qHTS cell viability counter screen (AID 1346977). Also: nearly all actives have a fitted effect of over 50% in size. Also: potency is read from the fitted curve at half-maximal effect. An outline of the steps: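 PXR-Luc HepG2 cells in medium with 5% charcoal-stripped FBS were pre-incubated 5hr, then exposed to compounds for 24hr at 37C. Viability was read in the same wells by CellTiter-Fluor fluorescence, reagent added after 23hr with a 1hr incubation.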

A short description of assay [9]: Caspase-3/7 induction in HepG2 cells by small molecules, qHTS assay (AID 1346978). Also: nearly all actives have a fitted effect of over 15% in size. An outline of the steps: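 Caspase-3/7 induction was measured by Caspase-Glo 3/7 luminescence (30 min, room temperature) after a 17 hr compound exposure of wild-type HepG2 cells seeded at 2,000 per well and pre-incubated 5 hr.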
A short description of assay [10]: Caspase-3/7 induction in CHO-K1 cells by small molecules, qHTS cell viability counter screen (AID 1346979). Also: nearly all actives have a fitted effect of over 35% in size. Also: potency is read from the fitted curve at half-maximal effect. An outline of the steps: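 Wild-type CHO-K1 cells were seeded at 1,500 per well, rested 5hr at 37 C, then exposed to compounds in DMSO. After 16hr, CellTiter-Fluor reagent was added and fluorescence read 1hr later as the viability measure.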
Assay [11] in a line: Caspase-3/7 induction in CHO-K1 cells by small molecules, qHTS assay (AID 1346980). Also: nearly all actives have a fitted effect of over 15% in size. An outline of the steps: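 Luminescent Caspase-Glo 3/7 read (30min, room temperature) quantified apoptosis induction. Cells were wild-type CHO-K1, treated with compound for 17hr at 37 C and 5% CO2.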
Assay [12] in a line: Caspase-3/7 induction in HepG2 cells by small molecules, qHTS cell viability counter screen (AID 1346981). Also: nearly all actives have a fitted effect of over 30% in size. Also: potency is read from the fitted curve at half-maximal effect. An outline of the steps: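 Cell viability is measured as a cytotoxicity counter screen alongside the Caspase-Glo 3/7 readout in identical wells. Wild-type HepG2 cells are treated with test compounds for 16 hr at 37 C before CellTiter-Fluor addition and a 1-hr incubation.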

Assay [13] deals with Nuclear receptor subfamily 1 group I member 2 (Homo sapiens) (UniProt O75469). The experiment in a line: Human pregnane X receptor (PXR) small molecule agonists, qHTS assay (AID 1346982). Also: nearly all actives have a fitted effect of over 35% in size. Also: potency is read from the fitted curve at half-maximal effect. An outline of the steps:
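Cells: HepG2 stably carrying PXR-Luc. Medium held 5% charcoal-stripped FBS. Compounds in DMSO added after 5 hr plating, incubated 24 hr, then luminescence quantified with ONE-Glo.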

In assay [14] the target is Cytochrome P450 2D6 (Homo sapiens) (UniProt P10635). The experiment in a line: Cytochrome P450 Family 2 Subfamily D Member 6 (CYP2D6) small molecule antagonists: luciferase reporter qHTS assay (AID 1671196). Also: nearly all actives have a fitted effect of over 50% in size. Also: potency is read from the fitted curve at half-maximal effect. An outline of the steps: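 Enzyme and proluciferin substrate were first combined with test chemical for 10 min at room temperature. Adding NADPH regeneration solution started a 1 h reaction, stopped with luciferin detection reagent and read by luminescence 20 min later.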
Sequence of Cytochrome P450 2D6 (Homo sapiens) (P10635 whole entry, looked up): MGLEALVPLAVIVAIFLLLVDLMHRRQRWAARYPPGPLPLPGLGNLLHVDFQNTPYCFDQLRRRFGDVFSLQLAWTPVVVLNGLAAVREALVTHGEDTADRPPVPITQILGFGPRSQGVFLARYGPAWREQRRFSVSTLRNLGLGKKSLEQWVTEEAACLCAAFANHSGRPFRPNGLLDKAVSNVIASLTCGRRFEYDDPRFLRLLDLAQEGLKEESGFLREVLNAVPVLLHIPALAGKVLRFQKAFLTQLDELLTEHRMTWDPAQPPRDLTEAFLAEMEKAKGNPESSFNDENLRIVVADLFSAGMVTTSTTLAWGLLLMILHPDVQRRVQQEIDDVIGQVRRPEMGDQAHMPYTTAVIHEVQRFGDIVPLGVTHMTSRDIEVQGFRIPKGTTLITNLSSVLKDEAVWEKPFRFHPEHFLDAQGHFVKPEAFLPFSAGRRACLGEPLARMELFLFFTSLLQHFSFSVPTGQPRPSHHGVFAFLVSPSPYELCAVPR

Assay [15] concerns the target Cytochrome P450 2C19 (Homo sapiens) (UniProt P33261). The experiment in a line: Cytochrome P450 Family 2 Subfamily C Member 19 (CYP2C19) small molecule antagonists: luciferase reporter qHTS assay (AID 1671197). Also: nearly all actives have a fitted effect of over 65% in size. Also: potency is read from the fitted curve at half-maximal effect. An outline of the steps: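 Compounds were tested on CYP2C19 activity via proluciferin conversion to luciferin. The 37C, 1 h reaction followed NADPH addition; detection reagent stopped it.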
In general terms: In a reporter assay the amount or activity of a reporter protein is the signal.

Assay [16] in a line: qHTS assay to identify small molecule agonists of the progesterone receptor (PR) signaling pathway - cell viability counter screen (AID 1346799; calls by dose curve; also: nearly all actives have a fitted effect of over 45% in size). An outline of the steps: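 PR-UAS-bla HEK293T cells, 3,000 per well in medium with 2% charcoal-stripped FBS, were preincubated 6 hr at 37C, then exposed to compounds for 16 hr; viability was read as CellTiter-Glo luminescence after 30 min at room temperature.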

Assay [17] in a line: qHTS assay to identify small molecule antagonists of the TGF-beta/Smad signaling pathway - cell viability counter screen (AID 1346824). Also: nearly all actives have a fitted effect of over 50% in size. An outline of the steps:
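Cytotoxicity counter-screen run in the same wells as the beta-lactamase Smad reporter read: CellTiter-Glo luminescence after 30 min at room temperature. HEK 293T SBE-bla cells had 5 hr compound exposure at 37 C with TGF-beta1 (0.25 ng/mL stock).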

Assay [18] deals with Nuclear receptor subfamily 1 group I member 2 (Homo sapiens) (UniProt O75469). The experiment in a line: CYP3A4 induction through human pregnane X receptor (PXR) by small molecules, qHTS assay (AID 1346984). Also: nearly all actives have a fitted effect of over 40% in size. An outline of the steps: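 Quantitative HTS in DPX-2 cells, i.e. HepG2 transfected with PXR response element and CYP3A4-promoter luciferase. Compounds in DMSO incubated 24hr at 37C; then P450-Glo CYP3A4 substrate, 3uM final, 3hr; One-Glo luminescence.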
Sequence of Nuclear receptor subfamily 1 group I member 2 (Homo sapiens) (O75469 whole entry, looked up): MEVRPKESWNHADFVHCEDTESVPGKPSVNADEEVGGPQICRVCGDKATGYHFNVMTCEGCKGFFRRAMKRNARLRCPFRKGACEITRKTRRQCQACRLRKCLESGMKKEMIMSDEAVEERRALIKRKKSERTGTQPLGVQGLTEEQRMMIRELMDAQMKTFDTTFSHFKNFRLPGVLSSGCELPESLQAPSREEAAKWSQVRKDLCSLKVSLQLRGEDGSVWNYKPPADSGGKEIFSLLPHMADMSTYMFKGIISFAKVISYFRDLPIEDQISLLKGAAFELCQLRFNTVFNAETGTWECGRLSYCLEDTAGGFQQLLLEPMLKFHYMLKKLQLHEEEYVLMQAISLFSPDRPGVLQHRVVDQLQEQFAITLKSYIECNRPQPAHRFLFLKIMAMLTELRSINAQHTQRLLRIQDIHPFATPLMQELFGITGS

Values joined by “and” are separate entries in the source; they are usually repeats but may differ in a detail not shown here. Identical values can stand only once. Values without a mark were called inactive. Results filed as inconclusive are left out. Active and inactive are the calls of the source. Unless noted, calls follow the shape of the dose curve; as a rule, active = well fitted curve in the direction sought with a large enough effect in the repeat runs; inconclusive = weak or mixed curves; inactive = no such curve, though single readings can be large; an effect the other way counts as inactive or inconclusive.

Sequence of Progesterone receptor (Homo sapiens) (P06401 whole entry, looked up): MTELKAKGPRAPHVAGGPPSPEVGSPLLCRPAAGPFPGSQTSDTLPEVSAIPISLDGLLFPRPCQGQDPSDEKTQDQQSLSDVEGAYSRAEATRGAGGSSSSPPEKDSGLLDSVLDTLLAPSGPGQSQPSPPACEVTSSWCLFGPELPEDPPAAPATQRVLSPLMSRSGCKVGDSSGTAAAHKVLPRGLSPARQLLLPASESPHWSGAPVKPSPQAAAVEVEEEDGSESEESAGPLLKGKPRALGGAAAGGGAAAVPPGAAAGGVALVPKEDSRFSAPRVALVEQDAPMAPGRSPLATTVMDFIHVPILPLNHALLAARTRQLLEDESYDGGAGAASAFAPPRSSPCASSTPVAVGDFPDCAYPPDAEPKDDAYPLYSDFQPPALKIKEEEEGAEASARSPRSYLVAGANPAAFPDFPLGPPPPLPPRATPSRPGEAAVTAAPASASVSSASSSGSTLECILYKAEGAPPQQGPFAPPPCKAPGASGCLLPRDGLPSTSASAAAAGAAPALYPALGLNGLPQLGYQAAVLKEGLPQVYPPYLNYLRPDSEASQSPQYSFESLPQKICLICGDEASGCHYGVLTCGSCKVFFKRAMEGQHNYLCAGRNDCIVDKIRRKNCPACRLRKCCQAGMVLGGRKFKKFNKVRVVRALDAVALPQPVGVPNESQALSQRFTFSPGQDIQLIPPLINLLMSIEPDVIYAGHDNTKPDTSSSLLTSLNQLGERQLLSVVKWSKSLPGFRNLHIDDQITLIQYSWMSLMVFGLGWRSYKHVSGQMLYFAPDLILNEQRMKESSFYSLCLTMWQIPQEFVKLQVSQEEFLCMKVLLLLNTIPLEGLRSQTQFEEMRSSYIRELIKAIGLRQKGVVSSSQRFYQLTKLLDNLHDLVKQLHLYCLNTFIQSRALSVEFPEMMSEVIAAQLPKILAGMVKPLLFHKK
Sequence of Cytochrome P450 2C19 (Homo sapiens) (P33261 whole entry, looked up): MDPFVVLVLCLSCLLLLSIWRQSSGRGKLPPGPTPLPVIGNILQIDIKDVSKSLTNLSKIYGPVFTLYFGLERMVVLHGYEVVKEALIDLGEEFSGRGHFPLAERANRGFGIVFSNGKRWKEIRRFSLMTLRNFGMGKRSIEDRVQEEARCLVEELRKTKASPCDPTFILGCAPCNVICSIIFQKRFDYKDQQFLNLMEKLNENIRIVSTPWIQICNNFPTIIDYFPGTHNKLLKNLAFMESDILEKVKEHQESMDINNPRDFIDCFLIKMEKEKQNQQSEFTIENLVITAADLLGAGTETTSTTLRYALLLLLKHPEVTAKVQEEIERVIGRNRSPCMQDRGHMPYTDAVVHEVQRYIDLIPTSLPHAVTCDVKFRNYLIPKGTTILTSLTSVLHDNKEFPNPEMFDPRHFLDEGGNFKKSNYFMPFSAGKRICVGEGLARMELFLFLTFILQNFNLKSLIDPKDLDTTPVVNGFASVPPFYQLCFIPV

For the molecule `CSc1c(Cl)c(Cl)c(Cl)c(Cl)c1Cl`, the call in assay [1] was inactive. Also, the Potency result in assay [2], in assay [3], in assay [4], in assay [5], in assay [6] and in assay [7] was “inactive” each time. For the same molecule, the Potency entry in assay [8], in assay [9], in [10], in [11], in [12] and in [14] was “inactive” throughout. Moreover, the Potency entry in assay [15] was “inactive”. In assay [13], the Potency was 68.2 µM (active).
For `OCCN1CN(CCO)CN(CCO)C1`, the call in assay [1] was inactive. Further, the Potency result in assay [2], in assay [16], in [17], in assay [4], in assay [5] and in assay [6] was “inactive” in each case. Further, the Potency result in assay [7], in [8], in [9], in assay [10], in assay [11] and in [13] was “inactive” throughout.
For the molecule `CC[N+](CC)(CC)Cc1ccccc1`, in assay [1], the molecule was called inactive. For the same molecule, the Potency result in assay [2], in assay [16], in assay [4], in assay [5], in [6] and in assay [7] was “inactive” throughout. Moreover, the Potency result in assay [8], in assay [9], in [10], in assay [11], in assay [12] and in [13] was “inactive” in each case. The Potency result in assay [15] was “inactive”. In [14], the Potency was 35.6 µM (active).
For the molecule `COc1ccc2sc(C(=O)Nc3nnn[nH]3)c(OC(C)C)c2c1`, the molecule was called inactive in assay [1]. The Potency was 54.3 µM (active) in [2], 24.2 µM (active) in [8] and 38.4 µM (active) in assay [10]. Moreover, the Potency result in assay [3], in assay [17], in assay [4], in assay [9], in assay [11] and in assay [14] was “inactive” throughout. In addition, the Potency result in assay [15] is “inactive”.
`CC(C)=CC1CC(C)CCO1` (stereo not given): in assay [1], the result was inactive. Moreover, the Potency result in [2], in [16], in assay [4], in assay [5], in assay [6] and in assay [7] was “inactive” in each case. Further, the Potency result in assay [8], in [9], in [11], in [12], in [13] and in [14] was “inactive” in each case. In addition, the Potency entry in assay [15] was “inactive”.
In the case of `CCCCC(CC)COC(=O)c1ccc(O)cc1` (stereo not given), in [1], the molecule was classed as inactive. Also, the Potency in assay [2] was 30.5 µM (active) and 27.3 µM (active); in assay [10], 54.3 µM (active) and 61.1 µM (active); in assay [13], 24.2 µM (active) and 68.6 µM (active); in assay [14], 79.4 µM (active) and 22.4 µM (active); in [15], 11.2 µM (active) and 17.8 µM (active). Further, the Potency result in [16], in assay [4], in assay [5], in assay [6], in assay [7] and in assay [9] was “inactive” throughout. The Potency result in [11] was “inactive”.
With `Cc1nc(Nc2ncc(C(=O)Nc3c(C)cccc3Cl)s2)cc(N2CCN(CCO)CC2)n1`, the outcome in assay [1] was inactive. Moreover, the Potency in assay [2] was 13.3 µM (active); in assay [8] it was 9.44 µM (active); in [10] it was 13.3 µM (active); in [12], 18.8 µM (active); in assay [13], 1.06 µM (active). Moreover, the Potency entry in [16], in assay [17], in assay [4], in assay [5], in [6] and in [7] was “inactive” in each case. Also, the Potency result in assay [11] and in assay [18] was “inactive” each time.
